Measurements: the supplement of paper PMC13380429

These compounds were tested on Vero E6 infected with SARS-CoV-2 (assay: morphology score (similarity to uninfected cells); higher = more like uninfected cells). Conditions: 24 h.

SMILES	morphology score
Clc1ccc(C2=CCC[C@H]3CC[C@@H]2N3)cn1 (10 µM)	-0.0924
NS(=O)(=O)c1cc2c(cc1Cl)N=C(CSCc1ccccc1)NS2(=O)=O [benzthiazide] (10 µM)	-0.187
CCCCCCCCCCCC(=O)O [lauric-acid] (10 µM)	0.185
CC(C)[C@@H](CS(=O)(=O)C(C)C)N1C(=O)[C@@](C)(CC(=O)O)C[C@H](c2cccc(Cl)c2)[C@H]1c1ccc(Cl)cc1 (10 µM)	-0.12
O=c1cc(N2CCOCC2)oc2c(-c3ccccc3)cccc12 (0.833333 µM)	0.266
C[C@@H]1CCN(C(=O)CC#N)C[C@@H]1N(C)c1ncnc2[nH]ccc12 (10 µM)	0.281
C[C@H]1[C@H](NC(=O)/C(=N\OC(C)(C)C(=O)O)c2csc(N)n2)C(=O)N1S(=O)(=O)O [aztreonam] (10 µM)	-0.0447
CCC/N=C1\S/C(=C\c2ccc(OC[C@H](O)CO)c(Cl)c2)C(=O)N1c1ccccc1C [ponesimod] (10 µM)	-0.2
C=C1/C(=C\C=C2/CCC[C@]3(C)[C@@H]([C@H](C)CCCC(O)(C(F)(F)F)C(F)(F)F)CC[C@@H]23)C[C@@H](O)C[C@@H]1O [falecalcitriol] (10 µM)	0.0244
O=C1CCc2ccc(OCCCCN3CCN(c4cccc(Cl)c4Cl)CC3)cc2N1 [aripiprazole] (10 µM)	-0.0119
CCCOc1ccc2[nH]cc(C3=CCNCC3)c2n1 (10 µM)	0.24
NCCNC(=O)c1ccc(Cl)cn1 [lazabemide] (10 µM)	0.0341
COCCCC/C(=N\OCCN)c1ccc(C(F)(F)F)cc1 [fluvoxamine] (10 µM)	0.0586
